Screens from PubChem BioAssay.
SENP8 block-1 – blocks human SENP8 cleavage of Nedd8 substrate. Q96LD8. recombinant SENP8, Nedd8 substrate fluorescence. AID 602440. 0.64% of 360,000 active. inhibition, % at 20 µM; in the data active means inhibition mostly above about 40%, no sharp cut-off; inactive means mostly below about 27%
Target sequence (Q96LD8 whole entry, looked up): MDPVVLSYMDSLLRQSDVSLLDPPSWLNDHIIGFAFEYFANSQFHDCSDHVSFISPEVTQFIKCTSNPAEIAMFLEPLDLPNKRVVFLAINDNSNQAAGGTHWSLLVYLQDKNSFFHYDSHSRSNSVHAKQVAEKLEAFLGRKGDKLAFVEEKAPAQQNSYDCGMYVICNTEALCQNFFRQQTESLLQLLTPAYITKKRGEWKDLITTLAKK
TRAIL sens C8 – sensitizes caspase-8 expressing cells to TRAIL. NB7+C8 cells + TRAIL, ATPlite viability luminescence. inhibition (viability loss, TRAIL sensitization), % at 10 µM. 1% of 360,000 active. AID 624354;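 active means compounds causing at least 50% loss of cell viability in the single-dose screen, relative to plate controls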
SENP6 inh – inhibitors of human SENP6 protease | Q9GZR1 | Recombinant SENP6 catalytic domain, aminoluciferin luminescence | inhibition, % at 10 µM | 1.8% of 330,000 active;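 active means inhibition above about 50% at the single tested dose, limit read from the data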;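 further: plate controls were DMSO wells with enzyme for no effect and DMSO wells lacking enzyme for full effect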
PPC-1+TRAIL kill – compounds killing PPC-1 cancer cells with TRAIL present (potentiator screen, no TRAIL-free arm) | PPC-1 cells + TRAIL, ATPLite viability luminescence | 0.41% of 220,000 active | cell killing (% activity), % at 4 µM or 5 µM;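 active means cell killing above 50% in the first pass at 4 µM, then a duplicate retest at 5 µM averaging 50% or more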;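 further: plate controls were cells with TRAIL plus DMSO for no effect and medium-only wells lacking cells for full effect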
SENP8 block-2 – inhibitors of human SENP8 protease; purified SENP8, Z-RLRGG-aminoluciferin cleavage, luminescence; inhibition, % at 10 µM; Q96LD8; 1.2% of 330,000 active; in the data active means inhibition above about 50%
SENP7 block – blocks the human protease SENP7. Q9BQF6. recombinant SENP7, Z-RLRGG-aminoluciferin luminescence, 40 min. inhibition, % at 5 µM. 1.5% of 330,000 active. AID 434973;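 active means inhibition above about 50% at the single test dose, limit read from the data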;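 further: plate controls were DMSO with enzyme for no effect and no enzyme buffer wells for full effect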
Target sequence (Q9BQF6 706-1050 limits assumed): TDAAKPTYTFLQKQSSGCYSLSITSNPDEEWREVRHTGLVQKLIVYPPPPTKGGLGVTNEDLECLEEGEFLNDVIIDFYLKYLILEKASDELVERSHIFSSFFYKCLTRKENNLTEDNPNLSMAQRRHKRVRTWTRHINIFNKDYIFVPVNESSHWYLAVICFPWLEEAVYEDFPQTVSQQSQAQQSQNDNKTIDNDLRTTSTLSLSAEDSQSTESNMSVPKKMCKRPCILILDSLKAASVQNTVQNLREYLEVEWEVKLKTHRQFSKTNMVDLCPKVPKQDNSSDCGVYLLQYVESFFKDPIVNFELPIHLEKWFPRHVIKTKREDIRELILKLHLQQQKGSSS
SENP8 conf – SENP8 (human) inhibition, single concentration confirmation. shares compounds with SENP8 block-1. purified SENP8, Nedd8-AMC/pro-Nedd8 cleavage fluorescence, 30 min. inhibition, % at 25 µM. 15% of 1,400 active; in the data active means inhibition mostly above about 39%, no sharp cut-off; inactive means mostly below about 34%
* marks the source's active call; other numbers are inactive results; · = no result given. An excerpt weighted towards active compounds, which were near 3% of everything screened.

SMILES	SENP8 block-1	TRAIL sens C8	SENP6 inh	PPC-1+TRAIL kill	SENP8 block-2	SENP7 block	SENP8 conf
O=C(Nc1ccccc1C(=O)N/N=C/c1ccccc1)c1ccco1	-52	48	-13	·	-11	-9	·
CN(c1ccccc1)S(=O)(=O)c1cccc(NC(=O)c2cc3ccccc3oc2=O)c1	-20	-11	12	2	3	6	·
O=C1Nc2ccccc2SC1c1ccccc1 (centres undefined)	11	-2	·	·	·	·	·
COC(=O)c1cc(=O)nc(NN=C2c3ccccc3-c3ccccc32)s1	38*	1	·	·	·	·	25
N#C/C(=C\c1ccc(-c2nc3ccccc3s2)o1)C(N)=O	-348	16	31	2	16	49	·
COc1ccc(-c2cc(C(=O)N3CCCC3)c3ccccc3n2)cc1	-353	34	-11	·	-13	9	·
CCC(NC(=S)NCc1ccccc1)C(=O)O (centres undefined)	48*	9	1	-3	-1	0	35
Cc1ccc(C2NNC(=O)C2NC(=O)c2ccccc2)cc1 (centres undefined)	64*	-4	4	7	1	1	8
Nc1ccc(-c2nc3ncccc3o2)c(O)c1	-285	8	5	·	-5	-4	·
COc1ccc(/C=N/N=C2/CC(C)(C)Cc3n[nH]c(=O)cc32)cc1	44*	2	0	19	0	3	12
Cc1ccc(C(=O)Cc2nc3ccccc3[nH]2)cc1	-3	9	-20	·	-2	4	·
COc1ccc([N+](=O)[O-])cc1NC(=S)Nc1ccccc1	26	0	-1	-5	6	-1	·
O=[N+]([O-])c1nn(-c2ccc(Cl)cc2)n(O)c1=NCc1ccncc1	47*	10	-20	-3	-4	8	32
COc1ccc(Cc2nnc(SCC(=O)N3CCc4ccccc4C3)o2)cc1	39*	-2	-12	17	0	-10	76*
CCOc1ccc(NC(=S)Nc2ccc3nsnc3c2)cc1	43*	-16	-25	26	-8	-5	39
CCCCCNC(=O)C1C(=O)Nc2ccccc2C(=O)N1c1c(C)cccc1C (centres undefined)	-44	8	·	·	·	·	·
C[C@H](O)Cc1cn(-c2cc3cc(C#Cc4ccsc4)ccc3oc2=O)nn1	-473	1	-4	·	3	6	·
COc1cc(OC)cc(C(=O)NC(=S)Nc2ccc(N3CCCC3)cc2)c1	43*	4	3	-6	-3	-2	28
C[C@H](CCC(=O)O)[C@H]1CC[C@H]2[C@@H]3CC[C@@H]4C[C@H](O)CC[C@]4(C)[C@H]3CC[C@]12C	64*	-7	4	·	4	-7	13
COc1ccc(/C=C/C(=O)c2ccccc2)c(OC)c1	-53	17	3	22	-17	-5	·
COc1ccc(NC(=O)Nc2ccc(N3CCOCC3)c3nonc23)c(OC)c1	44*	3	14	5	11	8	11
O=C(CCO)c1ccc(O)cc1	44*	4	-3	-2	7	-5	10
CC1=NCCN1CCNC(=O)Nc1ccc(F)cc1	41*	4	-4	-5	9	-5	-1
O=C(c1cc(-c2cccnc2)nc2ccccc12)N1CCN(S(=O)(=O)c2cccs2)CC1	-5	-15	-6	·	-8	1	·
CC1=[N+](C)N(c2ccccc2)C(=O)C1N=C/C=C/c1ccccc1 (centres undefined)	42*	-13	-21	2	-11	-7	5
SMILES	SENP8 block-1	TRAIL sens C8	SENP6 inh	PPC-1+TRAIL kill	SENP8 block-2	SENP7 block	SENP8 conf
C/C(=N\NC(=O)c1ccc(F)cc1)c1cccc(NC(=O)c2cccc(F)c2)c1	-13	6	-14	·	-10	-12	·
CN(C)c1cccc2c1c(NC(=O)c1ccc(Cl)cc1)nn2C	60*	1	-14	3	-2	2	21
CCCCCC(=O)N/N=C/c1ccc([N+](=O)[O-])o1	28	12	3	·	4	0	·
COC(=O)c1cccc(S(=O)(=O)N2CCCC2)c1	12	-4	-2	8	-3	6	·
CC(C)(C)Cc1nc(-c2ccccn2)no1	16	-7	-14	-18	-12	-13	·
COCCC(=O)NNS(=O)(=O)c1ccc(Cl)cc1	-2	3	14	3	1	1	·
Cc1ccc(C(=O)N2CCN(c3ccc([N+](=O)[O-])c(NCc4ccco4)c3)CC2)cc1	48*	-9	-10	24	-5	6	14
CCn1c(C)cc(/C=C2/SC(=O)N(C(C)C(=O)OC)C2=O)c1C (centres undefined)	-51	30	-8	22	-9	-10	·
COc1ccc(-c2noc(-c3ccc(Br)o3)n2)cc1	-13	5	31	-7	0	36	·
COc1ccccc1N(Cc1ccccc1)S(=O)(=O)c1cccc(C(=O)Nc2ncccc2C)c1	10	12	-9	·	1	4	·
COC(=O)c1[nH]cnc1C(=O)c1ccccc1	54*	3	-4	-12	0	4	6
C/C(=C\C(=O)c1ccc(Br)cc1)Nc1cccc(Cl)c1	40*	16	5	·	-13	-2	-12
Cc1cc(C)c(OCC(=O)Nc2ccc(N3CCOCC3)cc2)c(Br)c1	4	3	-9	·	-7	-3	·
COc1ccc(Br)cc1C1CC(=O)N2CN(C)CSC2=C1C#N (centres undefined)	65*	24	-2	-10	1	16	1
CC(=O)Nc1cccc(/C(C)=N\NC(=O)c2ccc(Cn3nc([N+](=O)[O-])c(Cl)c3C)o2)c1	23	-4	-8	1	-6	-10	·
O=C(COC(=O)c1ccc([N+](=O)[O-])o1)NCc1ccc(F)cc1	43*	-10	6	·	-3	4	78*
COc1ccc(NC(=S)NC(NC(=O)c2cccc(C)c2)C(Cl)(Cl)Cl)c([N+](=O)[O-])c1 (centres undefined)	42*	3	-12	16	-4	0	8
COc1cc(NCCCNC(C)C)c2nccc(C)c2c1	65*	20	·	·	·	·	48*
O=C(O)CCCCNS(=O)(=O)c1ccc(Cl)c(C(F)(F)F)c1	42*	-5	-5	14	-5	-1	8
